From PubChem BioAssay (EPA / NIEHS)
The source made the active and inactive calls. Rule for the calls: active = hit-call score of the fitted dose curve at least 0.9, where 1 is the maximum; inactive = score below 0.9.

Test: ATG_CRE_CIS: Attagene CIS-FACTORIAL HepG2 Assay for human cAMP Responsive Element (CRE) binding protein 3 (AID 2282926)
Conditions: HepG2 CRE cis-reporter, Attagene multiplexed mRNA; actives raise or lower the signal
Procedure: ATG_CIS is a cell-based, multiplexed-readout assay that uses HepG2, a human liver cell line, with measurements taken at 24 hours after chemical dosing in a 24-well plate.ATG_CRE_CIS is one of 52 assay component(s) measured or calculated from the ATG_CIS assay. It is designed to make measurements of mRNA induction, a form of inducible reporter, as detected with fluorescence intensity signals by Reverse transcription polymerase chain reaction (RT-PCR) and Capillary electrophoresis technology.Data from the assay component ATG_CRE_CIS was analyzed into 1 assay endpoint. This assay endpoint, ATG_CRE_CIS, was analyzed with bidirectional fitting relative to DMSO as the negative control and baseline of activity. Using a type of inducible reporter, measures of mRNA for gain or loss-of-signal activity can be used to understand the reporter gene at the transcription factor-level as they relate to the gene CREB3. Furthermore, this assay endpoint can be referred to as a primary readout, because this assay has produced multiple assay endpoints where this one serves a reporter gene function. To generalize the intended target to other relatable targets, this assay endpoint is annotated to the dna binding intended target family, where the subfamily is basic leucine zipper.
Human liver HepG2 cells are transiently transfected with multiple reporter transcription units (MRTUs) in 6-well plates using FuGene 6 reagent (Roche; 3 ml FuGene/1 mg DNA). The MRTU constructs are regulated by a cis-regulating element (promoter). […] A major difference between the CIS and TRANS system is that in CIS activities of endogenous TFs are measured, whereas the TRANS assay evaluates changes in activities of exogenous, chimeric NR-Gal4 proteins. […] At the end of 24 hour incubation, total RNA was isolated using TriZol reagent (Invitrogen). The isolated RNA is then reverse-transcribed using oligo(dT) primer and Mo-MLV reverse transcriptase (Invitrogen) with DNAse I (Ambion) treatment for 30 min. The one-tenth of the produced cDNA was amplified by PCR using Taq DNA polymerase (Invitrogen) and two reporter sequence-specific primers. The PCR products were fluorescently labeled by primer extension with 6-arboxyfluorescein (6-FAM) 5'-labeled reporter sequence-specific primer (2 min at 95 C, 20 s at 68 C and 10 min at 72 C) and these products were digested with 5U of HpaI (New England Biolabs) for 2h at 37 C. The fragments were purified using Qiaquick PCR columns (Qiagen), analyzed on an ABI 3130xL genetic analyzer (Applied Biosystems) with peak positions identified by using a set of X-rhodamine (ROX)-labeled MapMarker1000 molecular weight standards (BioVentures). The raw capillary electrophoresis data was processed using Attagraph software (Attagene).
In the case of `CCOC(=O)c1ccccc1C`, the outcome is reported as “inactive”.
For `Oc1ccc(-c2ccccc2)c(Cl)c1`, the AC50 was 33.4 µM (active).
With `O=C(O)C1CCC(C(=O)O)CC1` (stereo not given) the outcome was “inactive”.
For `CC(=O)OCCc1ccccc1`, the outcome was “inactive”.
With `O=C1CCCN1C1CCCCC1` the outcome was “inactive”.
In the case of `CC(C)(CO)COC(=O)C(C)(C)CO`, the outcome is reported as “inactive”.
For `CCCCNS(=O)(=O)c1ccc(C)cc1`, the outcome was “inactive”.
For `CC(Cl)COP(=O)(OCC(C)Cl)OCC(C)Cl` (stereo not given), the outcome was “inactive”.
With `c1ccc2sc(SSN3CCOCC3)nc2c1` the AC50 was 146 µM (active).
For `CCCCC(CC)COS(=O)(=O)O` (stereo not given), the outcome was “inactive”.
With `CC(C)c1ccc(O)c(C(C)C)c1` the outcome was “inactive”.
For `Cc1cc(C)n(CO)n1`, the outcome was “inactive”.
In the case of `Cc1c[nH]c(=O)[nH]c1=O`, the outcome is reported as “inactive”.
With `CCCCCCCCCCCCCc1ccccc1` the outcome was “inactive”.
For `CCCCc1ccc(Cl)cc1`, the outcome was “inactive”.
With `C=CCCCCCCCCOC(C)=O` the outcome was “inactive”.
For `O=C(O)/C=C/c1ccccc1`, the outcome was “inactive”.
For `Cc1cc(=O)[nH]c(=O)[nH]1`, the outcome was “inactive”.
With `CC(=O)CC(=O)Nc1ccccc1C` the outcome was “inactive”.
With `Nc1ccc(C(=O)O)cc1` the outcome was “inactive”.
In the case of `CCCCCCCCCCCCc1ccc(O)cc1`, the outcome is reported as “inactive”.
In the case of `CC(C)(C)C1CCC(=O)CC1`, the outcome is reported as “inactive”.
With `O=S(=O)(O)c1ccc(Nc2nc(Nc3ccc(C=Cc4ccc(Nc5nc(Nc6ccc(S(=O)(=O)O)cc6)nc(N(CCO)CCO)n5)cc4S(=O)(=O)O)c(S(=O)(=O)O)c3)nc(N(CCO)CCO)n2)cc1` the outcome was “inactive”.
With `CCCCCCCCCC(C)=O` the outcome was “inactive”.
For `COc1cc(O)c(C(=O)c2ccccc2)cc1S(=O)(=O)O`, the outcome was “inactive”.
With `CC(C)CCOCc1ccccc1` the outcome was “inactive”.
With `CC(C)[N+](C)(CCOC(=O)C1c2ccccc2Oc2ccccc21)C(C)C` the outcome was “inactive”.
For `CCC(C)c1ccccc1` (stereo not given), the outcome was “inactive”.
For `CCCC(CC)c1ccccc1` (stereo not given), the outcome was “inactive”.
With `O=C(C=Cc1ccccc1)OCCc1ccccc1` the outcome was “inactive”.
With `CCC1COC(=O)O1` (stereo not given) the outcome was “inactive”.
For `C=CC(=O)OCCCCCCCCCC`, the outcome was “inactive”.
For `C[Si]1(C)O[Si](C)(C)O[Si](C)(C)O[Si](C)(C)O[Si](C)(C)O1`, the outcome was “inactive”.
With `COc1ccc(-c2coc3cc(O)cc(O)c3c2=O)cc1` the outcome was “inactive”.
In the case of `CC(c1cc(C(C)(C)C)cc(C(C)(C)C)c1O)c1cc(C(C)(C)C)cc(C(C)(C)C)c1O`, the outcome is reported as “inactive”.
With `CCCCCCCCCCCCC` the outcome was “inactive”.
For `CC1CCC(C(C)(C)S)C(=O)C1` (stereo not given), the outcome was “inactive”.
For `CC(C)(C)N`, the outcome was “inactive”.
In the case of `CC1=CP(=O)(c2ccccc2)CC1` (stereo not given), the outcome is reported as “inactive”.
With `O=C(O)CC(C(=O)O)S(=O)(=O)O` (stereo not given) the outcome was “inactive”.
